Screening results: PubChem BioAssay, National Center for Advancing Translational Sciences (NCATS)
Rows were chosen to be rich in hits. Some 2.5% of all compounds tested hit in one or more screens of this group.
Cruzain Triton: inhibitors of Trypanosoma cruzi cruzain with detergent | purified cruzain, Z-FR-AMC fluorescence, 0.01% Triton | 200,000 compounds, 0.43% hits | Potency, µM, for inactives: max response, negative = inhibition, most hits filed as inhibitors | AID 1478;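 note: plate controls were neutral wells for no effect and buffer without enzyme for full effect; nearly all actives have a fitted effect of over 40% in size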
Target sequence (P25779 123-467 limits assumed): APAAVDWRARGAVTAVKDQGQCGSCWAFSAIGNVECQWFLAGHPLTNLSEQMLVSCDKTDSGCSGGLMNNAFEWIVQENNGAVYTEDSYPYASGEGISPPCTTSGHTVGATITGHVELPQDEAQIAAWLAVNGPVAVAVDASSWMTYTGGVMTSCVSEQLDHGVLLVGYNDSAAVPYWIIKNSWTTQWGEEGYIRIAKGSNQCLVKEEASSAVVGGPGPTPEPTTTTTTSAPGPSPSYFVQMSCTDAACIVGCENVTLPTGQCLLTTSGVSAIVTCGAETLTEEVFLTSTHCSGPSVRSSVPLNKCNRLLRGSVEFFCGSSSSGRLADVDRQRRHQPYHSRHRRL
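Read-out: AMC fluorescence (360 nm excitation, 450 nm emission), four reads over 2 min, first-to-third difference used. Conditions: cruzain 1.5 nM, Z-FR-AMC 2 uM, pH 5.5 acetate, 5 mM DTT, 0.01% Triton X-100.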
Cruzain inh noDet: blocks cruzain activity in detergent-free assay | 200,000 compounds, 2.3% hits | AID 1476 | purified cruzain, Z-FR-AMC fluorescence, no detergent | Potency, µM, for inactives: max response, negative = inhibition, most hits filed as inhibitors | P25779;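 note: plate controls were enzyme without inhibitor for no effect and buffer without enzyme for full effect; nearly all actives have a fitted effect of over 40% in size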
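Purified cruzain at 1.5 nM, pre-incubated 15 min with compound at room temperature in 100 mM sodium acetate pH 5.5, 5 mM DTT, 0.00005% Triton X-100. Reaction started with 2 uM Z-FR-AMC; AMC fluorescence increase over 60 s gives rate.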
Numbers without * were called inactive; ! = a repeat was not active. Calls come from the whole dose curve; as a rule, active = well fitted curve in the direction sought with a large enough effect; inconclusive = small, poorly fitted or top-dose-only effect, or another doubt; inactive = no such curve, though single readings can be large; an effect the other way counts as inactive or inconclusive. Potency is the fitted concentration of half-maximal effect.

Screening CC1CCN(CC(=O)Nc2sc3c(c2C#N)CCC3)CC1 returned Cruzain Triton -8% and Cruzain inh noDet 9%.
Screening COc1ccc2c(c1)c1c(c(=O)n(-c3ccccc3C)c(=O)n1CC(=O)Nc1c(C)cccc1C)n2C returned Cruzain Triton 1% and Cruzain inh noDet 14%.
For Cc1ccc(NC(=O)c2ccc(CNS(=O)(=O)c3cccc(C(F)(F)F)c3)cc2)cc1 the results were Cruzain Triton -13% and Cruzain inh noDet 25µM*.
COc1cc(NC(=O)c2cc3cc4ccc(C)cc4nc3o2)cc(OC)c1OC was read as Cruzain Triton -3% and Cruzain inh noDet -1%.
Screening CCCOC(=O)c1c(NC(=O)C2c3ccccc3Oc3ccccc32)sc2c1CCCC2 returned Cruzain Triton -4% and Cruzain inh noDet 25µM*.
COC(=O)c1c(NC(=O)Nc2ccc(Cl)cc2)sc(C)c1C was read as Cruzain Triton 0% and Cruzain inh noDet 25µM*!.
CC(=O)Nc1ccc(NC(=O)CCc2c(C)nc3c(c(C)nn3-c3ccc(C)cc3)c2C)cc1 was read as Cruzain Triton 2% and Cruzain inh noDet inconclusive.
`O=C(Oc1ccc2c(=O)c(Oc3ccc4ccccc4c3)coc2c1)c1cncc(Br)c1` gave Cruzain Triton 5% and Cruzain inh noDet 3.2µM*.
Screening O=C(Cn1c(=O)nc(-c2ccccc2)c2ccccc21)NCc1ccccc1Cl returned Cruzain Triton -2% and Cruzain inh noDet -8%.
`O=C(c1ccc([N+](=O)[O-])cc1)N1CCN(c2ccc(Nc3ccccc3)nn2)CC1` gave Cruzain Triton -10% and Cruzain inh noDet -25%.
COc1cc(NC(=O)N2CCc3c(sc4c3CCCC4)C2c2ccccc2)cc(OC)c1OC (stereo unspecified) was read as Cruzain Triton -3% and Cruzain inh noDet inconclusive.
Screening Cc1cc(NC(=O)CN(c2cccc(C)c2C)S(=O)(=O)c2ccccc2)ccc1Br returned Cruzain Triton -3% and Cruzain inh noDet 6.3µM*.
CCc1ccccc1NC(=O)CN1CCCN(Cc2cc(C)ccc2C)S1(=O)=O was read as Cruzain Triton -6% and Cruzain inh noDet 29%.
For COc1cccc(C(=O)Nc2cccc(-c3cn4c(C)csc4n3)c2)c1OC the results were Cruzain Triton -2% and Cruzain inh noDet -21%.
Screening Cc1cc(NC(=O)c2ccc(COc3ccc(Cl)c(C)c3)o2)no1 returned Cruzain Triton -2% and Cruzain inh noDet 25µM*.
`CC(=O)O[C@]1(C(C)=O)CC[C@H]2C3C=C(Cl)C4=CC(=O)[C@@H]5C[C@H]5[C@]4(C)C3CC[C@@]21C` (stereo partly specified) gave Cruzain Triton -12% and Cruzain inh noDet inconclusive.
For Cc1cccc(N=C2NN=C(c3ccc4c(c3)OCCO4)CS2)c1 the results were Cruzain Triton -7% and Cruzain inh noDet 16µM*.
For CC(C)CCC[C@@H](C)[C@@H]1CC[C@@H]2[C@H]3CC[C@H]4C[C@@H](N)CC[C@@]4(C)[C@@H]3CC[C@]21C the results were Cruzain Triton -2% and Cruzain inh noDet 7%.
`CCOc1ccc(-c2cc3nc(C4CCN(C(=O)OC(C)(C)C)CC4)c(C(=O)Nc4ccc(C)cc4Cl)cn3n2)cc1` gave Cruzain Triton -9% and Cruzain inh noDet inconclusive.
`C[N+]1(CCC[N+]2(C)C[C@H]3[C@H](C2)[C@H]2C=C[C@@H]3CC2)CCOCC1` (stereo partly specified) gave Cruzain Triton 0% and Cruzain inh noDet 10%.
`CCc1nnc(NC(=O)c2ccc(-c3ccc(Cl)cc3)o2)s1` gave Cruzain Triton 3% and Cruzain inh noDet 16µM*.
CCC(=O)NC(=S)Nc1ccc(NC(=O)c2ccc(C)c([N+](=O)[O-])c2)cc1 was read as Cruzain Triton -3% and Cruzain inh noDet 10µM*.
`CCOC(=O)Nc1nc(-c2ccccc2)c(C)s1` gave Cruzain Triton 4% and Cruzain inh noDet 2%.
CCOc1ccc(CNC(=O)C2CCN(S(=O)(=O)N3CCCCC3)CC2)cc1 was read as Cruzain Triton 0% and Cruzain inh noDet 1%.
`Cc1cc(-c2ccc(Cl)cc2)n2nc(N)nc2n1` gave Cruzain Triton -10% and Cruzain inh noDet 12%.
For COc1ccc2ncc3c(-c4ccc(C)c(C)c4)nn(CC(=O)Nc4ccccc4)c3c2c1 the results were Cruzain Triton -3% and Cruzain inh noDet -28%.
Screening C/C(=N\Nc1nc(-c2ccccc2)cs1)c1cccs1 returned Cruzain Triton inconclusive and Cruzain inh noDet 7.9µM*.
`COc1ccccc1C(=O)NCC(=O)OCc1ccc(Br)cc1` gave Cruzain Triton -19% and Cruzain inh noDet -11%.
For COc1ccc(S(=O)(=O)N2CCCCC2)cc1 the results were Cruzain Triton -2% and Cruzain inh noDet 5%.
`C=CCN(CC=C)S(=O)(=O)c1ccc(NC(=S)NC(=O)/C=C/c2ccc(C)cc2)cc1` gave Cruzain Triton -1% and Cruzain inh noDet 25µM*.
Screening COC(=O)c1c(NC(=O)c2c(OC)cccc2OC)sc2c1CCCC2 returned Cruzain Triton -3% and Cruzain inh noDet 6%.
For COc1ccc(CCC(=O)NCc2nc3cccnc3n2Cc2ccc(C)cc2)cc1 the results were Cruzain Triton -5% and Cruzain inh noDet 21%.
Screening O=C(COC(=O)/C=C/c1nc2ccccc2s1)Nc1cccc2ccccc12 returned Cruzain Triton -5% and Cruzain inh noDet 6.3µM*.
Screening CCCOc1ccc(NC(=O)CC2C(=O)N(c3ccc(Cl)cc3)C(=O)N2CCc2ccncc2)cc1 (stereo unspecified) returned Cruzain Triton -7% and Cruzain inh noDet 20%.
Screening Cc1cccc(-c2nc(S(=O)(=O)c3ccccc3)c(N3CCN(c4ccccc4)CC3)o2)c1 returned Cruzain Triton 0% and Cruzain inh noDet -30%.
For CN(C)c1ccc(Nc2nc3ccccc3n3nnnc23)cc1 the results were Cruzain Triton -8% and Cruzain inh noDet 16µM*.
Screening Cc1ccc(/C=N/NC(=O)c2cc3c(ccc4ccccc43)o2)cc1[N+](=O)[O-] returned Cruzain Triton -2% and Cruzain inh noDet 6.3µM*.
`CCOc1ccccc1NC(=O)CSc1nc2ccccc2nc1Cc1ccc(C)cc1` gave Cruzain Triton 0% and Cruzain inh noDet 1%.
COCCOc1cc(NC(=O)c2sccc2Oc2ccc([N+](=O)[O-])cc2F)c(Cl)cc1Cl was read as Cruzain Triton 1% and Cruzain inh noDet 16µM*.
`COc1cccc(-c2cc(C(=O)Nc3cc(C)on3)no2)c1` gave Cruzain Triton 0% and Cruzain inh noDet -5%.
For O=C(NCCCN1CCN(c2ccccc2F)CC1)c1cc2c(s1)-c1ccccc1OC2 the results were Cruzain Triton -22% and Cruzain inh noDet 23%.
`COc1ccc(-c2sc(NC(C)=O)nc2-c2ccccc2)cc1` gave Cruzain Triton -10% and Cruzain inh noDet 14%.
Screening Cc1ccc(-c2csc(NC(=S)NC(=O)/C=C/c3ccco3)n2)cc1 returned Cruzain Triton 1% and Cruzain inh noDet inconclusive.
Screening CCOC(=O)c1ccc(NC(=O)CCc2c(C)nc3c(c(C)nn3-c3ccccc3)c2C)cc1 returned Cruzain Triton -2% and Cruzain inh noDet 6%.
For Cc1cccc(OCC(=O)Nc2ccc(OCc3cc(=O)n4cc(C)ccc4n3)cc2)c1 the results were Cruzain Triton 3% and Cruzain inh noDet -3%.
For CCOC(=O)c1ccc(N2CCN(c3cc(C)ccc3C)CC2)c(NC(=O)Nc2ccccc2)c1 the results were Cruzain Triton 0% and Cruzain inh noDet 7.9µM*.
